# Data published in the supplement of paper PMC6555819.
# Assays:
# Assay in all cases: PBM binding z-score (relative to random genomic background probes); higher = stronger binding; sequences stand for … in GC…GCGATTGACAGCGTAGAATGAAGG
# [1] = system: PPARg:RXRa DBDmut IVT, anti-RXR (DBD mutation: RXRa K156A/R161A, NR concentration 270 nM, RXRa partner concentration 90 nM)
# In short: (§1)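 Antibodies against each partner of ligand-free nuclear receptor dimers (one per run) detected binding on custom Agilent 4×180K protein-binding microarrays after 1 h incubation. The double-stranded probes had 34-nt variable regions carrying direct-repeat seeds, single-nucleotide variants, half-site ablations and random human genomic background sequences. Binding z-scores, from regression-normalized fluorescence, use the random background probes as reference.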
# [2] = system: PPARg:RXRa IVT, anti-PPARg (NR concentration 270 nM, RXRa partner concentration 90 nM)
# In short: as §1
# [3] = system: PPARg DBDmut:RXRa IVT, anti-PPARg (DBD mutation: PPARg1 K132A/R137A, NR concentration 270 nM, RXRa partner concentration 90 nM)
# In short: as §1
# [4] = system: PPARg DBDmut IVT, anti-PPARg (DBD mutation: PPARg1 K132A/R137A, NR concentration 270 nM)
# In short: as §1
# [5] = system: PPARg homodimer (NR concentration 180 nM)
# In short: as §1
# [6] = system: PXR:RXRa (NR concentration 270 nM, RXRa partner concentration 90 nM)
# In short: as §1
# [7] = system: PXR homodimer (NR concentration 270 nM)
# In short: as §1
# [8] = system: RARa:RXR (NR concentration 270 nM, RXRa partner concentration 90 nM)
# In short: as §1
# [9] = system: RARa homodimer (NR concentration 270 nM)
# In short: as §1
# [10] = system: RARb:RXRa (NR concentration 270 nM, RXRa partner concentration 90 nM)
# In short: as §1
Sequence,PBM binding z-score [1],PBM binding z-score [2],PBM binding z-score [3],PBM binding z-score [4],PBM binding z-score [5],PBM binding z-score [6],PBM binding z-score [7],PBM binding z-score [8],PBM binding z-score [9],PBM binding z-score [10]
ATCTCTAGGTAAAGATAGTTCACTGAATGCAAAT,2.05,1.64,0.743,0.839,1.04,1.81,0.848,1.12,0.837,1.26
CGTCCAACGTCAATGCTAGGTCAGTGAAAGCATT,0.0923,0.146,-0.91,-0.198,-0.138,0.124,-0.688,0.602,-0.434,1.33
TAAGACAGGTGAAGGTAACTCAGGTACGCAGTCG,0.644,1.64,0.53,0.465,0.394,0.257,0.588,0.526,0.631,1.51
GCTCGGAGGACAAAGTCAGAGCTTTGTCCGTAGA,-1.01,-0.327,-0.892,-1.25,-0.791,-0.547,-0.9,-0.547,-1.22,0.845
GCGACTGGGGCGAAGCAGGTTACCATAAGGTTGG,0.93,0.737,-1.9,-1.09,-0.411,-0.249,-0.709,-0.0547,-0.898,0.235
GGAACGAGGGCATTCGAGTTGATAGCGTGGCGAT,3.44,2.02,-0.574,-0.961,0.0421,3.71,1.79,0.221,-0.388,1.85
TCTTGTAGATCAAAGGATAAGAAAGCCGAAGCCT,1.75,0.245,0.639,-0.158,0.25,-0.0029,-0.483,-0.193,0.315,-0.125
TCTAGTCGGTCACGGAGGTCACACACGACGGGTA,4.17,5.71,2.36,0.492,3.93,4.93,2.24,5.02,1.39,4.56
TCATATCGGTAAAAGGTGAAAGTCGGTGTGGTAA,3,3.46,0.579,1.77,2.19,1.25,0.807,2.24,1.92,1.97
GCTGTTAGGTCAGGTTGGTCAGCTAACGGGTACG,2.26,1.9,-0.586,0.313,1.07,0.645,-0.159,1.28,0.0798,3.49
CGTCCAAGGTCAATGCTAGGACAGTGAAAGCATT,3.02,3.24,-0.452,-0.465,1.7,3.22,0.241,3.44,-0.11,4.96
CGTCAAAGTTGAAGGTAACGTAACAGAAAGCAGC,0.274,0.441,0.243,0.266,0.228,0.242,-0.121,0.656,0.1,1.64
CCTGCTAGGTCGTGGTCAGCTAATCTACAGTATG,1.33,0.742,-0.546,-0.828,0.0786,0.00895,-0.22,0.444,-0.694,1.71
TCTCGGAGTACACGAAGGTCAGAGCTTTCCAGAG,1.19,0.734,-1.26,-1.48,1.11,2.01,0.814,2,-0.696,2.58
ATCGAAAGGTCGAAGTTGAGTATACCCACCCGAA,0.0828,1.59,1.1,1,1.31,3.05,0.0112,3.76,0.0634,3.84
TCCGACAGGTGAAGGTAACTCAGGTACGCAGTCG,1.51,1.05,-0.595,-0.742,-0.0885,0.293,-0.308,0.63,-0.702,0.858
GGAACGAGGGCAAGTTGATAGCAGAGTTTGATGG,3.78,2.54,-0.0364,-0.551,0.361,0.937,0.84,0.145,-0.166,2.63
ATACCAAGTTGATCGTGAGGTCGTTGATACTAAC,-0.0424,-0.015,0.231,0.701,1.02,2.78,1.61,1.78,1.04,0.897
TGATATAGGTAAAGGTGAAAGTCGAACGATATGA,4.83,5.52,1.32,0.962,2.3,0.991,0.297,1.93,1.63,1.8
TAGCCTAGGTCATGCGGGCCAGTATCGTGTCGGC,1.85,2.82,-0.0878,-0.59,0.211,1.41,-0.532,2,-0.99,3.49
GCGACTGGAGCATCAGCAGGTTACCATAACTTAA,0.414,0.0135,-1.51,-0.56,-0.607,-0.228,-0.687,0.0402,-1.07,-0.26
ATATGTAGGTTAAGGCTCATTCAGGTTGGTTCGC,7.51,7.12,5.15,3.53,2.08,0.38,0.413,0.411,0.882,1.02
GCTAGCAGGCCATTTGGGTCACTAAATGACGGGC,1.58,2.38,-1.03,-1.18,-0.0846,0.38,-0.331,0.585,-0.777,1.42
CCTGCTAGGTCCTGGTCAGCTAATCTACAGTATG,0.239,-0.294,-1.02,-0.479,-0.652,-0.461,-0.864,-0.0873,-0.971,0.56
TCATATAGATAAAAGGTGAAAGTCGGTGTGGTAA,3.23,2.25,0.674,0.805,1.56,1.12,0.535,1.83,1.65,1.73

Sequence,PBM binding z-score [1],PBM binding z-score [2],PBM binding z-score [3],PBM binding z-score [4],PBM binding z-score [5],PBM binding z-score [6],PBM binding z-score [7],PBM binding z-score [8],PBM binding z-score [9],PBM binding z-score [10]
CCTCGGAGGACAGAAGGGCAGAGCTGTCCGCTTT,-0.39,-0.863,-1.35,-1.74,-0.82,-0.857,-0.749,-0.782,-0.361,1.2
GCAACGAGGGCAAGTTGATAGCAGAGTTTGATGG,2.75,1.85,-0.194,-0.32,0.288,0.924,0.464,0.816,-0.0307,2.8
CCTGCTAGGTCATGGTCAGCTCATCTACAGTATG,4.36,3.86,-0.0537,-0.157,1.09,1.52,-0.186,2.4,0.349,4.08
CGAACTAGGTGATCCAGGACAGTGAATACATTGA,5.95,5.54,1.12,0.847,0.425,-0.38,0.369,0.202,0.271,0.0644
CTCGAAAGGTCGTTCTCAGGTGAGTATACCAAAC,0.679,1.61,0.926,0.753,2.11,3.62,0.471,4.19,-0.0759,3.71
TATACAGGGTCATAGGCCAGAGTACGAATGTCGA,2.32,4.47,2.52,2.28,2.09,4,0.517,5.18,1.43,4.25
CGAACTAGGTCAGAACAGGACCGTGAAGGATGAT,7.33,7.06,2.11,0.843,0.797,0.0175,-0.758,0.594,-0.383,2.73
GCAGACAGGTTAAACGCAGGTAACTCAGGGTGGC,0.14,-0.197,-0.311,-1.1,-0.225,0.235,-0.788,1.11,-0.374,1.12
GGAACGAGGGCAAGTCGATAGCAGAGTTTGATGG,3.57,2.5,-0.206,-0.527,-0.162,0.167,0.469,-0.0113,-0.744,2.41
TCGTGTAGATCAGCAGGTTAAGAAAGCTGGCCAA,1.06,-0.357,-0.818,-0.881,0.306,-0.0142,-0.356,0.167,-0.19,-0.0644
TCATATAGGTAATACAGGTGAAGGTCGGCATCTA,4.61,3.61,1.2,1.45,1.83,1.16,0.89,1.69,2.17,1.22
TCATATAGGTAAAGGTGAAAGGCGAACGATATGA,4.32,4.06,1.46,1.05,1.25,0.986,0.264,1.81,0.996,1.99
CAGCCTAGGTCAGGGCCAGTCTAGGAGGAACGTT,1.23,1.44,-1.02,-1.49,0.16,0.386,-0.83,1.06,-0.6,3.28
CCTAGCAGGCCAATCTGGGTCATTCAAGGCTTGA,3.81,4.05,-1.11,-0.944,0.0423,1.63,-0.53,1.04,-0.337,1.17
CCTACTGGGCCATTCATAGGTCATTGATCATATG,4.46,3.82,0.954,-0.204,1.33,1.8,0.411,2.11,0.376,1.88
CCGACTCGGGCAAAGGTTACCATACTCAGTACGA,1.5,4.06,-0.108,-0.188,2.32,2.01,-0.0786,3.12,0.537,2.04
GCTAGCAGGCCATTTGGGTCACTGAATGACGGGC,1.8,2.35,-0.118,-0.738,-0.224,0.537,-0.19,0.876,-0.661,1.49
ACTATTAGTTGAGTTAGGGCAACCGATACGACGC,-0.0972,0.498,1.2,0.707,0.995,0.111,0.462,-0.0618,1.3,0.797
AGAACGAGGGCATTGAGTTGATAGCACGGGTGGC,2.94,2.27,0.115,-0.519,0.179,2.79,9.1,0.267,-0.274,1.87
GCATATAGGTAATGCAAGGTGAAAGTCCGATTGT,4.12,3.49,0.246,0.658,0.642,0.573,0.208,1.73,0.262,0.407
ATATGTAGGTTGTCGGGTCATTCAGTTTGCGCAT,4.37,4.47,1.87,1.67,2.56,3.63,8.53,3.15,1.78,2.08
CTGAGTAGGTTATGGGGCATTCAGGCAACGGTGA,4.73,4.47,0.603,-0.059,0.463,0.0232,0.0116,0.559,-0.472,0.942
AGTCGAAGTTCAGGACGAGGTAACGTAAAGCACG,-0.408,0.263,-0.282,-0.353,0.469,1.19,0.0866,1.42,0.0687,2.41
TGTCAAAATTCAAAGGTAACGTAAGTATCCACAC,-0.0151,1.31,0.599,1.21,0.821,0.362,0.426,1.04,0.683,0.953
